Cycloheximide cs: Cycloheximide Counterscreen for Small Molecule Inhibitors of Shiga Toxin. cell reporter, cycloheximide protein synthesis inhibition counterscreen. max response, %. hit rate 12% among 300,000. AID 2314, 2010; in the data active = max response mostly above about 13%, no sharp cut-off; inactive = mostly below about 14%; note: read at 38.3 µM for the half of the compounds with a filed dose; 0% is about no effect
Pf growth 48h: Primary qHTS for delayed death inhibitors of the malarial parasite plastid, 48 hour incubation; hit rate 5.9% among 310,000; AID 504832, 2011; Potency, µM (top dose mostly 28.7 µM), for inactives: at the top dose activity change, negative = inhibition, hits mostly inhibitors; P. falciparum luciferase growth in erythrocytes, 48 h; note: potency is the fitted concentration of half-maximal effect; % is set by controls: 0 for no effect and ±100 for the full control effect
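Cell-based growth assay: transgenic P. falciparum expressing firefly luciferase, cultured in red cells within RPMI 1640 containing 0.5% w/v Albumax, 24 mM bicarbonate and gentamycin. A drop in luciferase activity indicates inhibition.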
HCMV antiviral: qHTS Assay for inhibitors of the human cytomegalovirus (HCMV); hit rate 4.5% among 410,000; activity change, negative = inhibition, % at 57.5 µM; HFF cells, HCMV-luciferase reporter, 72 h; hits give low values; in the data active = activity change below about -60%; inconclusive = no clear call, values can overlap the other calls; inactive = above about -39%; note: % is set by controls: 0 for no effect and ±100 for the full control effect
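Cell-based, HFFs, 1000 cells/well, 16 h 37C; cpds in DMSO + HCMV-luc, MOI 1 PFU/cell; 72 h 37C; OneGlo luminescence after 5 min RT; norm. to buffer vs Salinomycin 10uM.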
Pf growth 96h: Primary qHTS for delayed death inhibitors of the malarial parasite plastid, 96 hour incubation; P. falciparum luciferase reporter growth, 96 h; Potency, µM (series often up to 28.7 µM), inactives show at the highest dose activity change, negative = inhibition, actives largely listed as inhibitors; hit rate 6.9% among 320,000; AID 504834, 2011; note: potency is the fitted concentration of half-maximal effect; % is set by controls: 0 for no effect and ±100 for the full control effect
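Two parasite generations (96 h, 37 C, 5% CO2) of compound exposure in infected erythrocytes (0.05% parasitemia, 2% hematocrit). Luciferase-reporter P. falciparum; decreased luminescence indicates inhibited growth, aimed at apicoplast-acting delayed death.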
Shiga toxin inh: A qHTS for Small Molecule Inhibitors of Shiga Toxin. inhibition, % at 38.7 µM. AID 2315, 2010. hit rate 9.2% among 290,000. Vero cells, Shiga toxin protein synthesis inhibition reporter; in the data active = inhibition mostly above about 28%, no sharp cut-off; inactive = mostly below about 43%; note: 0% is about no effect
* hit, by the source's call; ? = inconclusive; . = not tested or not shown; [ ] = dose if it differs, or a comment. Shown are actives, neighbours in structure and some others; about 20% of the full set was active somewhere. Unless noted, calls come from the whole dose curve; as a rule, active = well fitted inhibition curve with a large enough effect; inconclusive = small, poorly fitted or top-dose-only effect, or another doubt; inactive = no such curve, though single readings can be large or run the other way.

SMILES	Cycloheximide cs	Pf growth 48h	HCMV antiviral	Pf growth 96h	Shiga toxin inh
Cc1cc(NC(=O)c2cccc(F)c2)no1	25.7*	29.7%	-8.0	169.1%	27.5
COc1ccccc1Oc1ccc2c(c1)C(=O)N(c1ccc(C)cc1)C2=O	1.1	-0.1%	71.0	45.0%	-8.9
C=CCn1c(SCC(=O)/C(C#N)=C(\C)N)nc2sc(CC)cc2c1=O	6.7	?	-4.5	10.4µM*	18.2
Cc1ccc(OCCOCCOc2cccc3cccnc23)c(Br)c1	-1.4	-14.4%	-5.6	-6.2%	9.3
CCOC(=O)c1ccc(NC(=O)NC(C)C2CCCO2)cc1 (centres undefined)	12.1*	3.5%	30.5	.	36.4
Cc1ccc(C(=O)Nc2ccccc2OC(F)F)cc1	37.1*	.	14.8	29.2%	44.8*
O=C(Nc1cccc(Cl)c1)c1c(O)c2c(n(Cc3ccco3)c1=O)CCCC2	31.4*	57.3%	-35.8	33.0%	57.1
CN(c1ccc(OCC(=O)OCC(=O)Nc2c(F)c(F)c(F)c(F)c2F)cc1)S(=O)(=O)c1ccc(F)cc1	1.1	5.1%	-7.6	7.6%	-4.2
COc1ccc(CNC(=O)COCc2cc(-c3cccs3)on2)cc1	.	.	-5.9	.	.
COc1ccccc1NC(=S)Nc1ccc2cn[nH]c2c1	15.5*	19.9%	99.5	45.1%	46.6*
COc1ccccc1NC(=O)Cc1nn(C)c(=O)c2ccccc12	-0.6	?	.	-19.8%	-4.9
CCOC(=O)C1CCCN(C(=O)Nc2cccc(Cl)c2)C1 (centres undefined)	10.6	16.1%	-6.0	?	-2.7
COc1ccc(S(=O)(=O)N2CCOCC2)cc1C(=O)Nc1ccc2c(c1)OCO2	-2.2	-11.3%	4.4	-28.2%	-11.5
Cc1ccc2nc(COC(=O)CNC(=O)c3ccccc3)cn2c1	.	-12.8%	-28.7	8.1%	.
C=CC[C@H]1CC(Cc2ccccc2)=C[C@H](CC=C)N1	-3.8	0.233µM*	-11.8	0.0738µM*	-5.7
COC(=O)[C@H](Cc1ccccc1)NS(=O)(=O)c1ccc(F)cc1Br	.	.	-19.3	.	.
COc1ccc(/C=C/C(=O)NC(=S)Nc2ccc(S(N)(=O)=O)cc2)cc1	-2.4	1.0%	0.0	0.0%	5.9
CSc1ncccc1C(=O)Nc1ccc(OC(F)(F)F)cc1	13.0*	10.1%	2.4	42.0%	15.5
Cc1cc(N2CCCCC2)n2ncc(-c3ccccc3)c2n1	59.6*	14.2%	-25.1	1.3%[5.75 µM]	60.7
OCc1nc2c(ccc3ccccc32)[nH]1	12.2*	18.9%	49.2	-15.0%	10.1
CN1CCC(N(C)C(=O)/C=C/c2cn(-c3ccccc3)nc2-c2cccs2)CC1	2.7	5.86µM*	-110.8*	?	-22.4
CN(Cc1cccs1)[C@@H]1CC[C@@]23CCCN2C(=O)CCC[C@H]3[C@H]1Cc1ccccc1	.	.	-21.5	.	.
CCCCCCCCCCOC(=O)C[N+](C)(C)C/C=C(/C)Cl	-2.8	?	?	2.33µM*	-2.6
Cc1ccc(F)c(C(=O)N2CC3ON=C(c4c(F)cccc4Cl)C3C2)c1F (centres undefined)	.	.	3.6	.	.
O=C(CCCOc1ccccc1)N1CCCCC1	54.8*	.	-7.6	29.6%	17.2
SMILES	Cycloheximide cs	Pf growth 48h	HCMV antiviral	Pf growth 96h	Shiga toxin inh
CCNC(=O)C1CC(=O)N(CCCc2ccccc2)C(=Nc2ccccc2)S1 (centres undefined)	-2.6	?	20.5	?	16.4
CC(N)c1csc(Nc2ccc(S(C)(=O)=O)cc2)n1 (centres undefined)	.	.	-17.5	.	.
CC1CCC(C(C)C)C(OC(=O)C[n+]2cccc(C(N)=O)c2)C1 (centres undefined)	0.8	11.3%	-5.5	22.1%	-9.4
OC1CCC(Nc2nccc3[nH]c(-c4ccccc4Cl)nc23)CC1 (centres undefined)	.	.	-11.0	.	.
CCOC(=O)C1(C)CCN1C(=O)c1ccc(C#N)cc1 (centres undefined)	.	.	0.4	.	.
Cc1cccc(CSc2ccc3nnc(-c4ccccn4)n3n2)c1	11.4	3.7µM*	-17.3	?	3.4
CN(C)CCCN1C(=O)c2oc3ccccc3c(=O)c2C1c1cccs1 (centres undefined)	22.0*	?	-5.9	-18.9%[5.75 µM]	23.8*
O=C(N/N=C/c1ccc([N+](=O)[O-])o1)c1cn2ccc3ccccc3c2n1	-2.0	1.31µM*	-30.9	?	-1.5
CN(CC(=O)Nc1ccc(Cl)c(S(=O)(=O)N(C)C)c1)Cc1ccccc1	39.6*	-6.2%	-10.0	?	73.5*
COc1ccc2cc(CNc3ccc(C)cc3)c(=O)n(CC(=O)Nc3ccc(C)cc3Cl)c2c1	.	.	16.9	.	.

Bioassay records from PubChem BioAssay.
